Experiment [1] is described as follows: ATG_PBREM_CIS: Attagene CIS-FACTORIAL HepG2 Assay for human Phenobarbital-responsive Enhancer Module (PBREM) (AID 2282955). The note with it: HepG2 PBREM cis-reporter, Attagene multiplexed transcription; actives raise or lower the signal. In outline:
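Transfected liver-derived HepG2 cells exposed 24 h; PBREM reporter transcript quantified via RT-PCR and capillary electrophoresis, with activity in either direction referenced to DMSO.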

Experiment [2] has as its target Paired box protein Pax-6 (Homo sapiens) (UniProt P26367). As to the kind of experiment: ATG_Pax6_CIS: Attagene CIS-FACTORIAL HepG2 Assay for human Paired Box 6 (PAX6) (AID 2282956). The conditions noted are these: HepG2 CIS-FACTORIAL PAX6 reporter transcription, RNA readout; actives raise or lower the signal. In outline:
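After twenty-four hours of chemical exposure, transfected HepG2 cells are harvested for RNA. Cis-promoter reporter transcripts are amplified, fluorescently labelled and sized by capillary electrophoresis, with gain and loss of signal scored against DMSO.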

A short description of experiment [3]: ATG_PXRE_CIS: Attagene CIS-FACTORIAL HepG2 Assay for human Pregnane X Receptor Element (PXRE) (AID 2282957). The note with it: HepG2 Attagene CIS-FACTORIAL PXRE reporter, mRNA; actives raise or lower the signal. In a few lines: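 Cis-element reporter mRNA in human hepatoma HepG2 cells is measured 24 h post-dosing by RT-PCR, primer-extension labeling and capillary electrophoresis; gain or loss of signal is fitted relative to DMSO.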

Experiment [4] can be described thus: ATG_PPRE_CIS: Attagene CIS-FACTORIAL HepG2 Assay for human Peroxisome Proliferator-activated Response Element (PPRE) (AID 2282958). The note with it: HepG2 PPRE cis-element reporter, Attagene transcription factor profiling; actives raise or lower the signal. In outline: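 Measured endpoint: PPRE-controlled reporter mRNA, detected by RT-PCR and capillary electrophoresis fluorescence, from transiently transfected HepG2 cells 24 h after dosing. Curves fitted in both directions using DMSO baseline.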

Experiment [5] in a line: ATG_RORE_CIS: Attagene CIS-FACTORIAL HepG2 Assay for human RAR-related Orphan Receptor Element (RORE) (AID 2282959). The conditions noted are these: HepG2 Attagene cis-factorial RORE reporter, mRNA; actives raise or lower the signal. In outline:
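Transiently transfected HepG2 reporter cells were treated 24 h. Reporter transcripts were detected by RT-PCR and capillary electrophoresis, with bidirectional fitting against DMSO.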

Experiment [6] can be described thus: ATG_Sox_CIS: Attagene CIS-FACTORIAL HepG2 Assay for human SRY-box transcription factor (SOX) (AID 2282960). The note with it: HepG2 Attagene cis-factorial SOX reporter, mRNA; actives raise or lower the signal. In outline: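 Gain- or loss-of-signal endpoint, fitted bidirectionally with DMSO as negative control. Based on reporter mRNA from transfected HepG2 cells harvested 24 h post-treatment and quantified via RT-PCR and capillary electrophoresis.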

Experiment [7] concerns the target Transcription factor Sp1 (Homo sapiens) (UniProt P08047). As to the kind of experiment: ATG_Sp1_CIS: Attagene CIS-FACTORIAL HepG2 Assay for human Specificity Protein 1 (Sp1) (AID 2282961). The conditions noted are these: HepG2 Sp1 cis-reporter transcription, actives raise or lower the signal. In a few lines: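 Endpoint reflects endogenous Sp1 transcriptional activity, not an exogenous fusion protein: HepG2 cells with transfected cis-regulated reporters, 24 h dosing, RT-PCR/capillary electrophoresis mRNA read-out, DMSO-normalised bidirectional fit.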

Experiment [8] in a line: ATG_SREBP_CIS: Attagene CIS-FACTORIAL HepG2 Assay for human Sterol Regulatory Element Binding (SREBP) (AID 2282962). The conditions noted are these: HepG2 Attagene cis-factorial SREBP reporter, mRNA; actives raise or lower the signal. In outline:
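Twenty-four hours after chemical dosing of transfected HepG2 cultures, reporter RNA was converted to cDNA, amplified, end-labelled with 6-FAM and resolved by capillary electrophoresis. Responses were fitted relative to DMSO.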

For experiment [9], the target named is Signal transducer and activator of transcription 3 (Homo sapiens) (UniProt P40763). Put plainly: ATG_STAT3_CIS: Attagene CIS-FACTORIAL HepG2 Assay for human Signal Transducer and Activator of Transcription 3 (STAT3) (AID 2282963). The note with it: HepG2, Attagene cis-factorial STAT3 reporter transcription; actives raise or lower the signal. In a few lines:
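After a 24 h compound incubation, total RNA from MRTU-transfected HepG2 cells was converted to cDNA and reporter sequences PCR-amplified, labelled and profiled by capillary electrophoresis. Gain and loss of signal were referenced to DMSO.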

Experiment [10] in a line: ATG_TA_CIS: Attagene CIS-FACTORIAL HepG2 Assay for human TA Basal Promoter (AID 2282964). The note with it: HepG2 Attagene CIS-factorial TA basal promoter reporter; actives raise or lower the signal. In outline: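 Read-out: fluorescent reporter-transcript fragments resolved by capillary electrophoresis after RT-PCR and HpaI digestion. Source: HepG2 cells carrying transiently transfected multi-reporter cis constructs, treated 24 h. Endpoint fitted bidirectionally relative to DMSO.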

Activity calls are given as the source filed them. How the source made its calls: active means hit-call score of the fitted dose curve at least 0.9, where 1 is the maximum; inactive means score below 0.9.

By AC50 is commonly meant the concentration giving half of the maximal activity seen.

Sequence of Transcription factor Sp1 (Homo sapiens) (P08047 whole entry, looked up, the tested form may be a part): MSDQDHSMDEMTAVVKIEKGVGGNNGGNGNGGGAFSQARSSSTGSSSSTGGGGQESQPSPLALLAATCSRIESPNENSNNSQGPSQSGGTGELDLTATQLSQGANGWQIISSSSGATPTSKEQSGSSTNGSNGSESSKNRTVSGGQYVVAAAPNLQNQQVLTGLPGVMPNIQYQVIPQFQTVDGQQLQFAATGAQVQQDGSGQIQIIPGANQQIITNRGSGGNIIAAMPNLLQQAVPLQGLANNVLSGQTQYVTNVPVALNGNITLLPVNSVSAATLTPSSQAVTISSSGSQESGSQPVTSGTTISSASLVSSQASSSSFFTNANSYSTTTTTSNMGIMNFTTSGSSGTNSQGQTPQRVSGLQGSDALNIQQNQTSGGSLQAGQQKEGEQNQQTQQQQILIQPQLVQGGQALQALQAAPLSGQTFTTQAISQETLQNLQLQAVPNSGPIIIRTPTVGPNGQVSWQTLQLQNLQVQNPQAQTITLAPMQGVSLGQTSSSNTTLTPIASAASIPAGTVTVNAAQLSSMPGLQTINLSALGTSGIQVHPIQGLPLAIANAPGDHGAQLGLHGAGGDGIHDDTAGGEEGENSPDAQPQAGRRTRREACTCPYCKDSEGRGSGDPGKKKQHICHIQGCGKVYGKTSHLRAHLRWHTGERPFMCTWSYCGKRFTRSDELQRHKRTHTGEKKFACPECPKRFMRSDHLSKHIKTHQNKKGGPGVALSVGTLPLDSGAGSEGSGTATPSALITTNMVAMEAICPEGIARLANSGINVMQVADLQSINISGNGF
Sequence of Paired box protein Pax-6 (Homo sapiens) (P26367 whole entry, looked up): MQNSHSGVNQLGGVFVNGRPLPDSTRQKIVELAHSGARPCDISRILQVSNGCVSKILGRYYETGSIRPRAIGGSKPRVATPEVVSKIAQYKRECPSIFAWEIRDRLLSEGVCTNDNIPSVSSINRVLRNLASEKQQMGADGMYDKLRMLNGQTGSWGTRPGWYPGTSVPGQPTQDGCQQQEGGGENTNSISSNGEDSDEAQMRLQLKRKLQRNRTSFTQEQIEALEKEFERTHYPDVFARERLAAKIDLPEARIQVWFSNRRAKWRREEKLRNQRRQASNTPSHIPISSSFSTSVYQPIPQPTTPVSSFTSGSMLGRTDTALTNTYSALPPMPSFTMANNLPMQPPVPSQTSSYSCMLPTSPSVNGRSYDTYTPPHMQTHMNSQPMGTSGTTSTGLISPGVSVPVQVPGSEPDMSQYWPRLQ
Sequence of Signal transducer and activator of transcription 3 (Homo sapiens) (P40763 whole entry, looked up): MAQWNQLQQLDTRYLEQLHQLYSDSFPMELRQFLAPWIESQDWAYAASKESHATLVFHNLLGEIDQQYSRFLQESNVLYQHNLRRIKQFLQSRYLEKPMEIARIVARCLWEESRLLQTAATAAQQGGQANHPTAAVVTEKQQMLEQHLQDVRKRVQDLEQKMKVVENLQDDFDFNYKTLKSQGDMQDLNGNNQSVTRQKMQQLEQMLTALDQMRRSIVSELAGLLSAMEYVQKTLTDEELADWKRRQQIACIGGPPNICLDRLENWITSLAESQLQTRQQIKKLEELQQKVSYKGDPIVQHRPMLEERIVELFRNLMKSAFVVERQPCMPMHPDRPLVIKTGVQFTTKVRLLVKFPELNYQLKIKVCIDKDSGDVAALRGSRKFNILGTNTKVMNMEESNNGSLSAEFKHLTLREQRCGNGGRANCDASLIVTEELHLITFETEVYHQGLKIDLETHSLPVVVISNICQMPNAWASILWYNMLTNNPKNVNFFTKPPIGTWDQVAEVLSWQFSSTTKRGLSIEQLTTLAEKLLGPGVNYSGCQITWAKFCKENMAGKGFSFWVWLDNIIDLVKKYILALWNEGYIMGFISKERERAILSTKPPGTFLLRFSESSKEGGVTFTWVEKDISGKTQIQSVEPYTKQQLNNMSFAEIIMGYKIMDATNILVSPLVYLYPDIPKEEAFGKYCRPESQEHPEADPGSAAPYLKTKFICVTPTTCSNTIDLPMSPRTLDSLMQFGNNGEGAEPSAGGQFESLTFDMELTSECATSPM

Regarding `CCC(=O)OC(C)(C)C1CC=C(C)CC1` (stereo not given), the result in experiment [1], in [2], in experiment [4], in experiment [5], in experiment [6] and in experiment [7] was inactive. Further, the outcome in experiment [8], in experiment [9] and in [10] was inactive. Moreover, the AC50 in experiment [3] was 27.4 µM (active).
In the case of `CC(C)N1C(=O)c2ccccc2C1=O`, the outcome in experiment [1], in experiment [2], in experiment [4], in [5], in experiment [6] and in experiment [7] was inactive. The call in [8], in [9] and in [10] was inactive. Moreover, in experiment [3], the AC50 is 37.2 µM (active).
In the case of `CCNC(=S)NCC`, the result in [1], in [2], in experiment [3], in experiment [4], in experiment [5] and in experiment [6] was inactive. In addition, the outcome in [7], in [8], in experiment [9] and in experiment [10] was inactive.
As to `CCCCCCCCCC(=O)OCC`, the result in experiment [1], in experiment [2], in experiment [3], in [4], in experiment [5] and in [6] was inactive. Besides, the compound was called inactive in [7], in experiment [8], in experiment [9] and in experiment [10].
For the compound `O=C1OCc2ccccc21`, the result in experiment [1], in [2], in [3], in experiment [4], in experiment [5] and in experiment [6] was inactive. The result in experiment [7], in experiment [8], in experiment [9] and in experiment [10] was inactive.
For `NNC(=O)OCc1ccccc1`, the outcome in experiment [1], in experiment [2], in [3], in [4], in experiment [5] and in experiment [6] was inactive. Further, the outcome in [7], in experiment [8], in experiment [9] and in experiment [10] was inactive.
For the compound `CC=CC(=O)C1=C(C)C=CCC1(C)C`, the result in [1], in experiment [2], in experiment [4], in experiment [5], in experiment [6] and in experiment [7] was inactive. In addition, the outcome in experiment [8], in [9] and in experiment [10] was inactive. In addition, the half-maximal activity concentration (AC50) in experiment [3] is 55.4 µM (active).
For the compound `CCC(C)(CCCC(C)C)OC(C)=O` (stereo not given), the result in experiment [1], in experiment [2], in experiment [3], in experiment [4], in experiment [5] and in experiment [6] was inactive. Moreover, the outcome in experiment [7], in experiment [8], in [9] and in experiment [10] was inactive.
Regarding `COc1ccc(OC)cc1`, the outcome in [1], in experiment [2], in [3], in [4], in [5] and in [6] was inactive. Besides, the result in experiment [7], in experiment [8], in experiment [9] and in experiment [10] was inactive.
As for `COc1ccccc1O`, the outcome in experiment [1], in [2], in experiment [4], in experiment [5], in experiment [6] and in [7] was inactive. Further, the outcome in [8], in experiment [9] and in [10] was inactive. Moreover, the concentration at half-maximal activity (AC50) in [3] is 69.3 µM (active).
As to `Cc1cc(O)c2c(c1)C(=O)c1cc(O)cc(O)c1C2=O`, the AC50 in [1] was 14.9 µM (active); in [4], 12 µM (active); in experiment [7] it was 8.81 µM (active). Further, the call in experiment [2], in experiment [3], in experiment [5], in experiment [6], in experiment [8] and in experiment [9] was inactive. Further, in [10], the compound was called inactive.
Consider `CCC(C)(C)c1cc(O)c(C(C)(C)CC)cc1O`, for which the result in experiment [1], in [3], in experiment [4], in experiment [5], in experiment [9] and in experiment [10] was inactive. For the same compound, the AC50 in [2] is 68.9 µM (active); in [6], 100 µM (active); in [7], 4.19 µM (active); in experiment [8] it was 4.61 µM (active).
In the case of `CC(=O)Nc1cc(S(=O)(=O)O)cc2cc(S(=O)(=O)O)c(N=Nc3ccccc3)c(O)c12`, the outcome in [1], in experiment [2], in [3], in experiment [4], in experiment [5] and in experiment [6] was inactive. The compound was classed as inactive in experiment [7], in [8], in experiment [9] and in [10].
As to `O=c1cc[nH]cc1`, the result in [1], in experiment [2], in experiment [4], in experiment [5], in [6] and in experiment [7] was inactive. In addition, the compound was called inactive in experiment [8], in experiment [9] and in experiment [10]. In addition, in experiment [3], the AC50 is 21 µM (active).
Regarding `COC(=O)c1cccc(C(=O)OC)c1`, the result in [1], in experiment [2], in experiment [3], in experiment [4], in experiment [5] and in experiment [6] was inactive. Further, the outcome in experiment [7], in experiment [8], in experiment [9] and in [10] was inactive.
Consider `CCOC(=O)CC1(C)OCC(C)O1` (stereo not given), for which the result in experiment [1], in experiment [2], in [3], in experiment [4], in experiment [5] and in experiment [6] was inactive. Besides, the result in experiment [7], in [8], in [9] and in experiment [10] was inactive.
With `CC(C)N(c1ccccc1)C(C)C`, the result in [1], in experiment [2], in experiment [3], in experiment [4], in [5] and in experiment [6] was inactive. Further, the call in experiment [7], in [8], in experiment [9] and in [10] was inactive.
Consider `CCCCN(CCCC)CCCCCCN(CCCC)CCCC`, for which the result in experiment [1], in experiment [2], in [3], in experiment [4], in experiment [5] and in experiment [6] was inactive. Besides, the outcome in [7], in experiment [8], in [9] and in experiment [10] was inactive.
With `CCC(=O)OCC=Cc1ccccc1`, the result in experiment [1], in experiment [2], in experiment [4], in experiment [5], in [6] and in experiment [7] was inactive. Also, the outcome in experiment [8], in experiment [9] and in experiment [10] was inactive. Further, the AC50 in experiment [3] is 33.1 µM (active).
For the compound `CCCCC1CCCCC(=O)O1` (stereo not given), the outcome in experiment [1], in experiment [2], in experiment [3], in experiment [5], in experiment [6] and in experiment [7] was inactive. Moreover, the outcome in [8], in experiment [9] and in experiment [10] was inactive. For the same compound, in [4], the concentration at half-maximal activity (AC50) is 44.3 µM (active).
As for `CCOC(=O)CC(C)C`, the result in [1], in [2], in [3], in experiment [4], in experiment [5] and in [6] was inactive. Besides, the compound was classed as inactive in [7], in experiment [8], in [9] and in experiment [10].
`Nc1cc([N+](=O)[O-])ccc1C(=O)O`: the result in experiment [1], in experiment [2], in experiment [4], in experiment [5], in experiment [6] and in experiment [7] was inactive. Besides, the call in [8], in experiment [9] and in experiment [10] was inactive. The half-maximal activity concentration (AC50) in experiment [3] is 64.5 µM (active).
As to `C[C@H](CCC(=O)O)[C@H]1CC[C@H]2[C@@H]3CC[C@@H]4C[C@H](O)CC[C@]4(C)[C@H]3CC[C@]12C`, the result in [1], in [4], in experiment [5], in [6], in [8] and in experiment [9] was inactive. For the same compound, the AC50 was 27.5 µM (active) in [2], 3.75 µM (active) in experiment [3], 168 µM (active) in experiment [7] and 25.3 µM (active) in [10].

(Values after PubChem BioAssay (EPA / NIEHS).)
